Measured values: the supplement of paper PMC11732987, “Enantioselective OTUD7B fragment discovery through chemoproteomics screening and high-throughput optimisation” (Communications Chemistry, 2025)

Experiments:
Test in all cases: log2 ratio of Biotin-Ahx-Ub-VS probe labelling (fragment/DMSO); higher = less target engagement (more negative = stronger competition), active = hit call of the paper (q ≤ 0.05, log2 ratio ≤ -1)
Conditions in all cases: compound concentration: 200 uM; treatment time: 3 h
USP42 = molecular target: T1, USP42 (UniProt Q9H9J4)
T1 sequence (whole entry): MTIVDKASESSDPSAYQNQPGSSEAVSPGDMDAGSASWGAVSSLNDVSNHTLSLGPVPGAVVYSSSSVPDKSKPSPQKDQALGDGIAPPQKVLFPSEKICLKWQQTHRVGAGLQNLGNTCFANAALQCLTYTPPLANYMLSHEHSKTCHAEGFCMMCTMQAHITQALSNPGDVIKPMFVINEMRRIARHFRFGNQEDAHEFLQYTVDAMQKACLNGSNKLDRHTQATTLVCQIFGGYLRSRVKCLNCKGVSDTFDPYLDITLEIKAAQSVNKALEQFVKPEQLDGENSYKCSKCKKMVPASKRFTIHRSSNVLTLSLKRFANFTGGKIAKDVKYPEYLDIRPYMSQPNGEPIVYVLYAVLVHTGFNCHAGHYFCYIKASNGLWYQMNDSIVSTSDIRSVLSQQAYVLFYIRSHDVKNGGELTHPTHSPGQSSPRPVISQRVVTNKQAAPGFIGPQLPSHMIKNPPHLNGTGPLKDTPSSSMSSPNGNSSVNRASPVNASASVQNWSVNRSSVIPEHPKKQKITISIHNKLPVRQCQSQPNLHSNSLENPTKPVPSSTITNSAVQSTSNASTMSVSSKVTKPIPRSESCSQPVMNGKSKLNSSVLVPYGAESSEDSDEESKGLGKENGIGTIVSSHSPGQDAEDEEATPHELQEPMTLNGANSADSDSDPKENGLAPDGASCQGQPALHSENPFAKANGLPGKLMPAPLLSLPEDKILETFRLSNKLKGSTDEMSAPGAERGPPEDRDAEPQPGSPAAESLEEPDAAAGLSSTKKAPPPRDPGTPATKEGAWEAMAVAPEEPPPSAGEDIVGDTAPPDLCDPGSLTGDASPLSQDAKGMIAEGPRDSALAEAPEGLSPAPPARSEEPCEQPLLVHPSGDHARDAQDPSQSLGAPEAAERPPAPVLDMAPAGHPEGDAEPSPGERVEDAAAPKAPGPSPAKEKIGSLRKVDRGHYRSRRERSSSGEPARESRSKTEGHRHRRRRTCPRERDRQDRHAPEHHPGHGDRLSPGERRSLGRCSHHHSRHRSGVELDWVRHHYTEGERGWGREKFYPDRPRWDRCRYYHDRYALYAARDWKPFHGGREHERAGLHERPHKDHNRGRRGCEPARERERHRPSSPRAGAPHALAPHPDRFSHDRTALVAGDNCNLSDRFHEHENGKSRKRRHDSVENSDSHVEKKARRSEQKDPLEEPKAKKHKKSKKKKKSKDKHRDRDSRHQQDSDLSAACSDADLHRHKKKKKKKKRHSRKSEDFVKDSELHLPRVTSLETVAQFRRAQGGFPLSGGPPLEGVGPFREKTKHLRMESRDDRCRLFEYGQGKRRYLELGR
Method in brief: (§1)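 Labelled DUBs from HEK293T lysate were NeutrAvidin-enriched, digested with LysC and trypsin, and run by diaPASEF LC-MS/MS. Before that, each 495 µg sample in Tris/CHAPS/IGEPAL buffer with protease inhibitors was treated in triplicate with fragment at 200 µM or vehicle for 3 h, then with Biotin-Ahx-Ub-VS at 0.5 µM final for 1 h. Values are average log2 ratios of fragment over vehicle by unpaired t-test, based on global-median-normalised Spectronaut label-free quantities from proteins with ≥2 unique peptides.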

USP46 = USP46 (UniProt P62068)
Method in brief: as §1

USP47 = molecular target: T2, USP47 (UniProt Q96K76)
T2 sequence (whole entry): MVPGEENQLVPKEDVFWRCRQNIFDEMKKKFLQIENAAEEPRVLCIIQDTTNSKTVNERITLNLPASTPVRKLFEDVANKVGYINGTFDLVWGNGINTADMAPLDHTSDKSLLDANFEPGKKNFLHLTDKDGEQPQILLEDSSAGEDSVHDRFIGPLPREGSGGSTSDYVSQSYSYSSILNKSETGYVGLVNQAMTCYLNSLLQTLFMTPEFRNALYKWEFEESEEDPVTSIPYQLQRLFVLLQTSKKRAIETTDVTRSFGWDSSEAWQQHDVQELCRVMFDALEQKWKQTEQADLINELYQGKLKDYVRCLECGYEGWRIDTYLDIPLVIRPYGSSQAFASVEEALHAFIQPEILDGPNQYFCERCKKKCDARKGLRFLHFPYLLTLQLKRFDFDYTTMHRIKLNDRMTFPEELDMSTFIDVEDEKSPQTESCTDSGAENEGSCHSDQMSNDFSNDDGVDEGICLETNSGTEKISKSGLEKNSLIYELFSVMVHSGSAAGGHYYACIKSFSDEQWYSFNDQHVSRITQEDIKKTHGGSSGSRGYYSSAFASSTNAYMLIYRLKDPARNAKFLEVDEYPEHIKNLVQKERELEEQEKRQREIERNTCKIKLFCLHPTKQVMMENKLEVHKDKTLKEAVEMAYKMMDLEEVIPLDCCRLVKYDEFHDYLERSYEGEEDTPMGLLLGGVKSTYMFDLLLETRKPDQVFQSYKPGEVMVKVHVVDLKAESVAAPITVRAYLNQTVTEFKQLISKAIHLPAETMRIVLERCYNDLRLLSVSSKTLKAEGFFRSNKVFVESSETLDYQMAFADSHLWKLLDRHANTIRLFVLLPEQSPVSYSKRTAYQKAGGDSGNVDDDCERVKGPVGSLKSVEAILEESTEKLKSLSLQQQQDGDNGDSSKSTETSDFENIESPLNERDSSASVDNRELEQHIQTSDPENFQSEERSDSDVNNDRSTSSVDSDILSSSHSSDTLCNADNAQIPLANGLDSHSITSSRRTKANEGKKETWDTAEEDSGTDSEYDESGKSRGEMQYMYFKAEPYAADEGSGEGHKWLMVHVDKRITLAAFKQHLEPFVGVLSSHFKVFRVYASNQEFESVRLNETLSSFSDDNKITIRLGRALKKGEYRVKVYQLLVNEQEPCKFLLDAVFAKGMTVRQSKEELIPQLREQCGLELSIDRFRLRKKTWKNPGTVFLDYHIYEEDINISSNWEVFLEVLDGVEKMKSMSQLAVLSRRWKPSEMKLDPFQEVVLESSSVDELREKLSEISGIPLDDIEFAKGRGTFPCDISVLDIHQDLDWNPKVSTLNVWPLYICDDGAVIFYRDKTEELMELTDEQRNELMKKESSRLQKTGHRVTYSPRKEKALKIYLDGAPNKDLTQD
Method in brief: as §1

USP48 = molecular target: T3, USP48 (UniProt Q86UV5)
T3 sequence (whole entry): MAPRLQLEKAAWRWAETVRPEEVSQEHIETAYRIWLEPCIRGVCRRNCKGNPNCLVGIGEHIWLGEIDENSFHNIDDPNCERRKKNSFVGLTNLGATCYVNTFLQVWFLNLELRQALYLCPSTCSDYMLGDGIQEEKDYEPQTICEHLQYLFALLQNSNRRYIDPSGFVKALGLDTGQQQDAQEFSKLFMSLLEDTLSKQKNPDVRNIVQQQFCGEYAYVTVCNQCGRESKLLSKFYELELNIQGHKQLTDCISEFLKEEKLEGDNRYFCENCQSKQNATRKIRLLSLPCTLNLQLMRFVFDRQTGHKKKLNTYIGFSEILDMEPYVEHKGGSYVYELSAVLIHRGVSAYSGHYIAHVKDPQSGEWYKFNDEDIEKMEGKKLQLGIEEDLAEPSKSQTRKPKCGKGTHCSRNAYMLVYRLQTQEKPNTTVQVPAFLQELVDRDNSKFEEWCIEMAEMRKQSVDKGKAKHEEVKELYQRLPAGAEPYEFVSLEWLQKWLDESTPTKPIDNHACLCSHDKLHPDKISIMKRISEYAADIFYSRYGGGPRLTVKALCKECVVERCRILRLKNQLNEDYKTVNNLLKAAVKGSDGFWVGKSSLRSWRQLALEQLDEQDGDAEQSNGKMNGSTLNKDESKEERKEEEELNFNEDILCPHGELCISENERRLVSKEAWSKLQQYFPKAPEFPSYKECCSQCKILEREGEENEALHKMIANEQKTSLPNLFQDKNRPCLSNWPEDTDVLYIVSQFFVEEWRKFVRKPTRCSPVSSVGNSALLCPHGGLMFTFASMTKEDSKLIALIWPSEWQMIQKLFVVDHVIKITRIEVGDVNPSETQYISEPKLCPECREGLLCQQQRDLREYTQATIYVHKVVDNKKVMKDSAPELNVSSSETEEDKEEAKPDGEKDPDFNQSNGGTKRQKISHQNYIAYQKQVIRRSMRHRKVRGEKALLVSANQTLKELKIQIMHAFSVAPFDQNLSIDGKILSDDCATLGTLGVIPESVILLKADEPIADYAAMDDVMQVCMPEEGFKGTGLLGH
Method in brief: as §1

USP5 = molecular target: T4, USP5 (UniProt P45974)
T4 sequence (whole entry): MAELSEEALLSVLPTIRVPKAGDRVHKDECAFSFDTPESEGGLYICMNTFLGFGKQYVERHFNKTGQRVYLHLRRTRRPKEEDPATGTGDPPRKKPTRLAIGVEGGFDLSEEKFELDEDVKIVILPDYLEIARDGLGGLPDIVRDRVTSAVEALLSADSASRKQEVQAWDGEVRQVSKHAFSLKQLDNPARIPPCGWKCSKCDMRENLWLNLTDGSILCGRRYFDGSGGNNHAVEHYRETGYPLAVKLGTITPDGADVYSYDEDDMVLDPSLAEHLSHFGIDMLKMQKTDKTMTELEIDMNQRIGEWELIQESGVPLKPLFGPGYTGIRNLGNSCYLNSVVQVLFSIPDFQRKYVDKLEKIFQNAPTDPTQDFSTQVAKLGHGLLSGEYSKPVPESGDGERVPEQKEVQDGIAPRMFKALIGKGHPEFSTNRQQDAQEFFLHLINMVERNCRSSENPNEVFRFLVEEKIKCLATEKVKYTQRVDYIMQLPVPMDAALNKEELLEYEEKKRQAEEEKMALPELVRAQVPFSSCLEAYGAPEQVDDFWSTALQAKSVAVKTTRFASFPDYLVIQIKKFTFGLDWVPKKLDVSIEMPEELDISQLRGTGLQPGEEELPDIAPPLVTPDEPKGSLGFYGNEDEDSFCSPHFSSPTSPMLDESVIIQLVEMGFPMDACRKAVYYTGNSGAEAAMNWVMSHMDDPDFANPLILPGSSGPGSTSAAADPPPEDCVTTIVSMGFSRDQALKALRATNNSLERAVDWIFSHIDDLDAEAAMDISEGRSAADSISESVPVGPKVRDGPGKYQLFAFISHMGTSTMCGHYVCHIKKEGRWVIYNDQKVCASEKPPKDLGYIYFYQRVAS
Method in brief: as §1

USP54 = USP54 (UniProt Q70EL1)
Method in brief: as §1

USP7 = USP7 (UniProt Q93009)
Method in brief: as §1

USP8 = molecular target: T5, USP8 (UniProt P40818)
T5 sequence (whole entry): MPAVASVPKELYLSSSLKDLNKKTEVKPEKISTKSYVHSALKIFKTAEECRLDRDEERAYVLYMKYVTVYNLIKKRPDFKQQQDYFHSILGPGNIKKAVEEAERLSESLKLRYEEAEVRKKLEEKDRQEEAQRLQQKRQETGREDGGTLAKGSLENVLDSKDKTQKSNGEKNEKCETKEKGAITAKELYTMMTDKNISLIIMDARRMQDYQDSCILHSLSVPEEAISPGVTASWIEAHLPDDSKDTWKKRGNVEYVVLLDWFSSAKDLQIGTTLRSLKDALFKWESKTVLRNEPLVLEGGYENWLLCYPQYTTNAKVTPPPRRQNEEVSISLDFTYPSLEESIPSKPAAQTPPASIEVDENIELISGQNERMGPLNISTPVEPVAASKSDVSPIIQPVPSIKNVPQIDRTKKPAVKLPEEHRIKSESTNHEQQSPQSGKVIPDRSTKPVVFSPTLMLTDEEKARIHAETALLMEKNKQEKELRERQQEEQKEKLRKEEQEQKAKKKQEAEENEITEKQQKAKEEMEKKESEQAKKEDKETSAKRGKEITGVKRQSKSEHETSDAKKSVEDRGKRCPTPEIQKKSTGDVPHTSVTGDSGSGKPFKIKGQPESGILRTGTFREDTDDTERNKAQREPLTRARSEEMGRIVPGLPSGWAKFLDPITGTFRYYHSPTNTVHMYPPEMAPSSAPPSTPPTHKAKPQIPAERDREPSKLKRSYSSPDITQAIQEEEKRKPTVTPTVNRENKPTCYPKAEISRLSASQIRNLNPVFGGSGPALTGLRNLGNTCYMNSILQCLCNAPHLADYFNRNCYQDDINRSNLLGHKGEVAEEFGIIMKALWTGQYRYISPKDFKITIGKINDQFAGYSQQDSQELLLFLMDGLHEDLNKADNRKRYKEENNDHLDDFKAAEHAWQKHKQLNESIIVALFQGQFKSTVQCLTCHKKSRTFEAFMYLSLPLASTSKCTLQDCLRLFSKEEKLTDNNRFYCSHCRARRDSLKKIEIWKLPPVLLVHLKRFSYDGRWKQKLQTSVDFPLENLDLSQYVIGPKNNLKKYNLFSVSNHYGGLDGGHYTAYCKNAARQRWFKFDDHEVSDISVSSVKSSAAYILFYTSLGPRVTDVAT
Method in brief: as §1

USP9X = USP9X (UniProt Q93008)
Method in brief: as §1

UniProt O00487 = molecular target: UniProt O00487
Method in brief: as §1

Measured: log2 ratio of Biotin-Ahx-Ub-VS probe labelling

Sequence of USP54 (Q70EL1 whole entry): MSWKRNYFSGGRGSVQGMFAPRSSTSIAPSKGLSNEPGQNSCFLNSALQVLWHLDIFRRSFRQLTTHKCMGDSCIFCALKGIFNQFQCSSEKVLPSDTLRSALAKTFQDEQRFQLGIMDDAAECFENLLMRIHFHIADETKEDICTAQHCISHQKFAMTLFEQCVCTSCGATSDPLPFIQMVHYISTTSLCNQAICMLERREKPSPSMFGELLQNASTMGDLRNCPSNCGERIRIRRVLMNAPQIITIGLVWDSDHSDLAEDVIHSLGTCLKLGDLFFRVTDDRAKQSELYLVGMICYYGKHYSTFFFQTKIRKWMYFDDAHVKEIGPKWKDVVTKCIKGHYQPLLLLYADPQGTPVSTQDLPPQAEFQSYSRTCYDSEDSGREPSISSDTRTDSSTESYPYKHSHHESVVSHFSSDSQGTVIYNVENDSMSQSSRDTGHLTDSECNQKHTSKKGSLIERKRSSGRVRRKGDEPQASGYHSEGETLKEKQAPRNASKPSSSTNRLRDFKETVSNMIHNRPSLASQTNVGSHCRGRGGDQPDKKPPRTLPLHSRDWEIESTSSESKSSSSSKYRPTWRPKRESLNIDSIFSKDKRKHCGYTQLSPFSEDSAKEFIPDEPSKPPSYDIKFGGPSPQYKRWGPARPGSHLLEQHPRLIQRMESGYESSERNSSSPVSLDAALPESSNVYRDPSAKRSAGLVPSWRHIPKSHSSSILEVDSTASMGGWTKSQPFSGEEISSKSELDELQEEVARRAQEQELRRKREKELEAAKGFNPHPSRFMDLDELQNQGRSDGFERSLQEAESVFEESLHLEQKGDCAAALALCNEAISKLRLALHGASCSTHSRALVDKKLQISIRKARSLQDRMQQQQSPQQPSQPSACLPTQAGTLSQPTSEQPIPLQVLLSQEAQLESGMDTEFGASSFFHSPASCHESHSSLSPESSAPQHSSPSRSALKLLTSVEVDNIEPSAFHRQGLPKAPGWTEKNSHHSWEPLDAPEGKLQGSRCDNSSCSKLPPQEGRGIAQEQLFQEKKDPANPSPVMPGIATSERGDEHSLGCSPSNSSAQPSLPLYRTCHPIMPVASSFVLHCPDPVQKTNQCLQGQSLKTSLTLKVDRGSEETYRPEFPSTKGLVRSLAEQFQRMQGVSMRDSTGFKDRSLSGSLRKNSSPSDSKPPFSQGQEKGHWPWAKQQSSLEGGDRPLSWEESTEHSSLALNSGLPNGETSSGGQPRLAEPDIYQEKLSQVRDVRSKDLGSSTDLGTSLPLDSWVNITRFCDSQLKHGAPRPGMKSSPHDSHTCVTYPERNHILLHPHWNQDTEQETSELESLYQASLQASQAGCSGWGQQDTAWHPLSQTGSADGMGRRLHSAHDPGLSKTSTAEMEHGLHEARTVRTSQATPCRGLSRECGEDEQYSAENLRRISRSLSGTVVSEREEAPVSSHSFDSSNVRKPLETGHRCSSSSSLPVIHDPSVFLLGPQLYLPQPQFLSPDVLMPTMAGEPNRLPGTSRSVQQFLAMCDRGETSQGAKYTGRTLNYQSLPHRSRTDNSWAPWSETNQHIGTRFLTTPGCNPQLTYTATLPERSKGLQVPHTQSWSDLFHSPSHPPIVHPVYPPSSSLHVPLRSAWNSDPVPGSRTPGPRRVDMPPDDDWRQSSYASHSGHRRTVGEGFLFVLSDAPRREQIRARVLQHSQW
Sequence of USP7 (Q93009 whole entry, looked up): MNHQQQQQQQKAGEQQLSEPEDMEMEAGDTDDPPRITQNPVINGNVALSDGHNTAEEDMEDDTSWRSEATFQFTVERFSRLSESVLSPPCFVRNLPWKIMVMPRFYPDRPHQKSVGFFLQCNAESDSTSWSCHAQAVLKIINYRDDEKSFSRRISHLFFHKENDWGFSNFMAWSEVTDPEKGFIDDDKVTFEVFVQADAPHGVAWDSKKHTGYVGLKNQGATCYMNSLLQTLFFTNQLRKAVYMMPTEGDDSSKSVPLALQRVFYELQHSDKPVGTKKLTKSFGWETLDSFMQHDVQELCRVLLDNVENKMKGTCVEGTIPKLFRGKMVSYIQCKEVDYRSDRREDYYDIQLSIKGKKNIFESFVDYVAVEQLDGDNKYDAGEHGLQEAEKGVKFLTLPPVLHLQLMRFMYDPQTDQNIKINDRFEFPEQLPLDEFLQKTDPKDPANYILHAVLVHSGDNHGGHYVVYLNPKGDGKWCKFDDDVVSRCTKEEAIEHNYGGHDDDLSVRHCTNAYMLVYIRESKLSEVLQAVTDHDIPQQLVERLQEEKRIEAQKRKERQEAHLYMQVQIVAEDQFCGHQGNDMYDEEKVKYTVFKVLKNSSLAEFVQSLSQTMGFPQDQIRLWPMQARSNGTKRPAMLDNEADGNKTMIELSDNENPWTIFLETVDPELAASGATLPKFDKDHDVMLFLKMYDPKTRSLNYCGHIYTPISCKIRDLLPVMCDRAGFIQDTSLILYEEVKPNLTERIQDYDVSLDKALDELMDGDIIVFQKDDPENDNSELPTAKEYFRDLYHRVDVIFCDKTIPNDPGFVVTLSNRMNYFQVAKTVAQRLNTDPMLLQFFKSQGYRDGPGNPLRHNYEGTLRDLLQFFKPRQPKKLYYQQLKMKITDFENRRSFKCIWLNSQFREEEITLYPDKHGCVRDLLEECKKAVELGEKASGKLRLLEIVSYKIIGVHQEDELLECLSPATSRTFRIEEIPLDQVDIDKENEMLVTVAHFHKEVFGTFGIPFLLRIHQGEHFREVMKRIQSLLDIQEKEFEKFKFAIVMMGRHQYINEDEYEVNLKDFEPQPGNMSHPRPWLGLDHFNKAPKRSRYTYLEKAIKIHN
Sequence of UniProt O00487 (O00487 whole entry): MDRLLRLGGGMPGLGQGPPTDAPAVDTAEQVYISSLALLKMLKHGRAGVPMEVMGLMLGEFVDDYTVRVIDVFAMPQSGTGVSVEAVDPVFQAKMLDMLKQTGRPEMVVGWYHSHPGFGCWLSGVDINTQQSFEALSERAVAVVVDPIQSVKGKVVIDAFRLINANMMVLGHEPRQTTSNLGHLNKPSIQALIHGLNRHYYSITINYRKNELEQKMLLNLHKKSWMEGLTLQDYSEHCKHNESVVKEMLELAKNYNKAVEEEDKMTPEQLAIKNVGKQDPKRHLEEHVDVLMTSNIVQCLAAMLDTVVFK
Sequence of USP46 (P62068 whole entry): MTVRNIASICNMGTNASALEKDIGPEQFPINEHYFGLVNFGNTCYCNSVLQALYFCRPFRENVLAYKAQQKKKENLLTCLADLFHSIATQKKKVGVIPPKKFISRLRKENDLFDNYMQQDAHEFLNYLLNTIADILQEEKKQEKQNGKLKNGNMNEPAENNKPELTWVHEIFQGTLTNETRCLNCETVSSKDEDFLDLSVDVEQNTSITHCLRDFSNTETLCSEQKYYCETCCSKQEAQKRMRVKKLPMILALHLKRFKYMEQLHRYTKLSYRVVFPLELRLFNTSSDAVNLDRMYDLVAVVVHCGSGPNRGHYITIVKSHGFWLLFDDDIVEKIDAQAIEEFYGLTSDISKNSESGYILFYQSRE

O=C(CCl)NC1CCOc2ccccc21 (stereo not given)
inactive: USP42 0.184 | USP46 -0.506 | USP47 -0.268 | USP48 -0.603 | USP5 -0.575 | USP54 0.931 | USP7 -0.739 | USP8 -0.69 | USP9X -0.868 | UniProt O00487 0.0141

N#Cc1cnn(-c2ccccc2)c1NC(=O)CCl
inactive: USP42 -0.0771 | USP46 -0.0464 | USP47 -0.263 | USP48 -0.451 | USP5 -0.203 | USP54 0.718 | USP7 -0.45 | USP8 -0.512 | USP9X -0.317 | UniProt O00487 -0.0605
